PubChem BioAssay (Tox21)
“And” between values parts separate entries of the source, which are not always exact repeats. Identical values can stand only once. Inconclusive results are not listed. The source made the active and inactive calls. The call rests on the fitted dose curve; in most records, active means well fitted curve in the direction sought with a large enough effect in the repeat runs; inconclusive means weak or mixed curves; inactive means no such curve, though single readings can be large; an effect the other way counts as inactive or inconclusive.

What was measured:
[1] = A CellTox Green Cytotoxicity Assay to monitor cytotoxicity in HEK293 cells - 40 hour (AID 1224871); further: nearly all actives have a fitted effect of over 45% in size
Procedure, shortened: (§1)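 Seeding of HEK293 cells together with cytotoxicity dye preceded a 5 h incubation at 37 C/5% CO2. Test compounds in DMSO were then added and fluorescence monitored across 40 h.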

[2] = qHTS RealTime-Glo MT Cell Viability Assay in HEK293 cells - 16 hour (AID 1224872); further: top concentration of the series differs between compounds; nearly all actives have a fitted effect of over 50% in size
Procedure, shortened: (§2)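 Nonlytic real-time viability readout: viable cells convert prosubstrate to NanoLuc substrate, giving luminescence proportional to live cell number. HEK293, 600 cells/well, compound added after 5 h, continuous culture at 37 C.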

[3] = qHTS RealTime-Glo MT Cell Viability Assay in HepG2 cells - 8 hour (AID 1224873); further: nearly all actives have a fitted effect of over 55% in size
Procedure, shortened: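 HepG2 cells mixed with RealTime-Glo MT reagents (NanoLuc plus cell-permeant prosubstrate) were seeded at 600 cells/well, incubated 5 h at 37 C/5% CO2, then pinned with compounds in DMSO; nonlytic luminescence tracked viability during 40 h treatment.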

[4] = qHTS RealTime-Glo MT Cell Viability Assay in HEK293 cells - 40 hour (AID 1224874); settings: RealTime-Glo luminescence; max response: hits give low values; further: nearly all actives have a fitted effect of over 50% in size
Procedure, shortened: (§3)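 Tox21 screen in HEK293 using RealTime-Glo MT chemistry, with cells and reagent co-dispensed. Luminescence proportional to viable cell number was captured at intervals during 40 h compound exposure at 37 C.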

[5] = A CellTox Green Cytotoxicity Assay to monitor cytotoxicity in HEK293 cells - 24 hour (AID 1224875); further: series mostly up to about 77 µM; nearly all actives have a fitted effect of over 45% in size
Procedure, shortened: as §1

[6] = A CellTox Green Cytotoxicity Assay to monitor cytotoxicity in HepG2 cells - 16 hour (AID 1224876); further: nearly all actives have a fitted effect of over 45% in size
Procedure, shortened: (§4)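 Nonlytic assay: viable cells exclude the dye, so fluorescence scales with cell death. HepG2 at 600 cells/well, compounds added after 5 h, signal read across 40 h.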

[7] = qHTS RealTime-Glo MT Cell Viability Assay in HepG2 cells - 32 hour (AID 1224877); further: nearly all actives have a fitted effect of over 55% in size
Procedure, shortened: (§5)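 Luminescence read-out: viable HepG2 cells reduce a prosubstrate to a NanoLuc substrate, giving a signal proportional to live cell number. Reads taken at 0, 8, 16, 24, 32 and 40 h of compound exposure at 37 C.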

[8] = A CellTox Green Cytotoxicity Assay to monitor cytotoxicity in HepG2 cells - 24 hour (AID 1224878); further: nearly all actives have a fitted effect of over 45% in size
Procedure, shortened: as §4

[9] = A CellTox Green Cytotoxicity Assay to monitor cytotoxicity in HepG2 cells - 40 hour (AID 1224879); further: nearly all actives have a fitted effect of over 40% in size
Procedure, shortened: as §4

[10] = qHTS RealTime-Glo MT Cell Viability Assay in HEK293 cells - 0 hour (AID 1224880)
Procedure, shortened: as §3

[11] = A CellTox Green Cytotoxicity Assay to monitor cytotoxicity in HEK293 cells - 32 hour (AID 1224881); further: nearly all actives have a fitted effect of over 40% in size
Procedure, shortened: as §1

[12] = A CellTox Green Cytotoxicity Assay to monitor cytotoxicity in HepG2 cells - 0 hour (AID 1224882); further: nearly all actives have a fitted effect of over 35% in size
Procedure, shortened: as §4

[13] = A CellTox Green Cytotoxicity Assay to monitor cytotoxicity in HepG2 cells - 32 hour (AID 1224883); further: nearly all actives have a fitted effect of over 50% in size
Procedure, shortened: as §4

[14] = A CellTox Green Cytotoxicity Assay to monitor cytotoxicity in HEK293 cells - 8 hour (AID 1224884); further: nearly all actives have a fitted effect of over 35% in size
Procedure, shortened: as §1

[15] = qHTS RealTime-Glo MT Cell Viability Assay in HepG2 cells - 16 hour (AID 1224885); further: nearly all actives have a fitted effect of over 50% in size
Procedure, shortened: as §5

[16] = qHTS RealTime-Glo MT Cell Viability Assay in HEK293 cells - 24 hour (AID 1224886)
Procedure, shortened: as §2

[17] = A CellTox Green Cytotoxicity Assay to monitor cytotoxicity in HEK293 cells - 16 hour (AID 1224888); further: nearly all actives have a fitted effect of over 35% in size
Procedure, shortened: as §1

[18] = qHTS RealTime-Glo MT Cell Viability Assay in HepG2 cells - 0 hour (AID 1224889); further: nearly all actives have a fitted effect of over 50% in size
Procedure, shortened: as §5

[19] = qHTS RealTime-Glo MT Cell Viability Assay in HEK293 cells - 8 hour (AID 1224887)
Procedure, shortened: as §3
On the % scale 0 is the no-effect control and ±100 the full control effect.

Cc1cc(NS(=O)(=O)c2ccc(N)cc2)no1
inactive: Potency [1] | Potency [2] | Potency [3] | max response [4] 3.11% and 0.646% | Potency [5] | Potency [6] | Potency [7] | Potency [8] | Potency [9] | Potency [10] | Potency [11] | Potency [12] | Potency [13] | Potency [14] | Potency [15] | Potency [16] | Potency [17] | Potency [18]

C=C(C#N)C(=O)OCC
inactive: Potency [1] | Potency [2] | Potency [3] | max response [4] -3.09% and 0.0188% | Potency [5] | Potency [6] | Potency [8] | Potency [9] | Potency [10] | Potency [11] | Potency [12] | Potency [13] | Potency [14] | Potency [15] | Potency [16] | Potency [19] | Potency [17] | Potency [18]

c1ccc2[nH]cnc2c1
inactive: Potency [1] | Potency [2] | Potency [3] | max response [4] -5.47% and 1.04% | Potency [5] | Potency [8] | Potency [9] | Potency [10] | Potency [11] | Potency [12] | Potency [13] | Potency [14] | Potency [15] | Potency [16] | Potency [19] | Potency [17] | Potency [18]

O=C(Oc1ccccc1)c1ccc(O)cc1
inactive: Potency [1] | Potency [2] | Potency [3] | max response [4] -21.6% and -15.5% | Potency [5] | Potency [6] | Potency [7] | Potency [8] | Potency [9] | Potency [10] | Potency [11] | Potency [12] | Potency [13] | Potency [14] | Potency [15] | Potency [16] | Potency [17] | Potency [18]

CCc1ccc(O)cc1
inactive: Potency [1] | Potency [2] | Potency [3] | Potency [5] | Potency [6] | Potency [7] | Potency [8] | Potency [9] | Potency [10] | Potency [11] | Potency [12] | Potency [13] | Potency [14] | Potency [15] | Potency [16] | Potency [19] | Potency [17] | Potency [18]

C=CC(=O)OCCCCCCCC(C)C
inactive: Potency [1] | Potency [2] | Potency [3] | max response [4] 4.58% and 25.2% | Potency [5] | Potency [6] | Potency [7] | Potency [8] | Potency [9] | Potency [11] | Potency [12] | Potency [13] | Potency [14] | Potency [15] | Potency [16] | Potency [19] | Potency [17]

Clc1ccc(Cl)c(Cl)c1Cl
inactive: Potency [1] | Potency [2] | Potency [3] | max response [4] 0.667% and -4.21% | Potency [5] | Potency [8] | Potency [9] | Potency [11] | Potency [12] | Potency [13] | Potency [14] | Potency [15] | Potency [16] | Potency [19] | Potency [17] | Potency [18]

CN(CCOc1ccc(CC2SC(=O)NC2=O)cc1)c1ccccn1 (centres undefined)
inactive: Potency [1] | Potency [2] | Potency [3] | max response [4] -1.82% | Potency [5] | Potency [7] | Potency [8] | Potency [9] | Potency [11] | Potency [12] | Potency [13] | Potency [14] | Potency [15] | Potency [16] | Potency [19] | Potency [17] | Potency [18]

O=c1c(-c2ccc(O)cc2)coc2cc(O)ccc12
inactive: Potency [1] | Potency [2] | Potency [3] | Potency [5] | Potency [6] | Potency [8] | Potency [9] | Potency [10] | Potency [11] | Potency [12] | Potency [13] | Potency [14] | Potency [15] | Potency [17] | Potency [18]
